Bioassay records (PubChem BioAssay)
SW480 rerep = DNA re-replication induction in SW480 cells; 340,000 tested, 1.8% active; Potency, µM (series often up to 46.1 µM), for the others: at the top dose re-replication activation, actives largely listed as activators; SW480 DNA re-replication, Hoechst DNA content imaging, 48 h; also: % of control where 0% means no effect; nearly all actives have a fitted effect of over 55% in size
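Cells (250 per well) received 23 nL compound or DMSO by pin tool and were kept 48 hr at 37 C, 5% CO2. Nuclei were then stained with Hoechst for 40 min and scanned for DNA content.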
KB-V1 cytotox = kills drug-selected multidrug resistant KB-V1 cells. KB-V1 MDR cells viability, CellTiter-Glo, 72 h. 400,000 tested, 3.4% active. Potency, µM (highest dose often 46.1 µM), most hits filed as cytotoxic; also: % is scaled to controls: 0 for no effect and ±100 for the full control effect; nearly all actives have a fitted effect of over 60% in size
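Cytotoxicity toward P-gp-expressing KB-V1 cells was determined as loss of CellTiter-Glo luminescence after 72 h at 37 degrees C. Compounds were tested in quantitative HTS format across a concentration range, with curves fitted to normalized data.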
KB-3-1 tox = KB-3-1 parental cell cytotoxicity; KB-3-1 viability, CellTiter-Glo ATP luminescence, 72 h; Potency, µM (top dose mostly 46.1 µM), hits mostly cytotoxic; 400,000 tested, 1.4% active; AID 1347075; also: % is scaled to controls: 0 for no effect and ±100 for the full control effect; nearly all actives have a fitted effect of over 60% in size
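Using CellTiter-Glo luminescence, growth of non-resistant KB-3-1 adenocarcinoma cells is assessed 72 h after pin-tool compound addition at 37 °C. Normalized responses across the concentration series yield fitted curves.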
ELG1 DNA repair = inhibitors of ELG1-dependent DNA repair in HEK293T cells; HEK293T ELG1-luciferase reporter, luminescence, 16 h; DNA damage induced by 5-fluorouridine; Potency, µM (highest dose often 46.1 µM), for inactives: at the highest dose activity change, negative = inhibition, usual class: inhibitors; 330,000 tested, 2.3% active; AID 504467; also: % is scaled to controls: 0 for no effect and ±100 for the full control effect; nearly all actives have a fitted effect of over 55% in size
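5-Fluorouridine DNA damage + compound/DMSO, 2,000 cells/well, 16 h, 37 °C/5% CO2. ONE-Glo, 30 min RT, luminescence. Readout = decrease in reporter signal.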
MCF10A rereplic = DNA re-replication induction in MCF 10a cells. MCF 10A DNA re-replication, Hoechst nuclear intensity, 48 h. Potency, µM (titrated, usually from 46.1 µM), without a hit: top-dose activity, positive = re-replication, hits mostly activators. 350,000 tested, 2.9% active; also: % of control where 0% means no effect; nearly all actives have a fitted effect of over 50% in size
* = called active by the depositor; i = inactive; u = inconclusive; x = no result given; [ ] = dose if it differs, or a comment. Only some compounds are listed: those with a hit (about 8.2% of all), similar ones and a draw of the others. Calls follow the shape of the dose curve; as a rule, active = well fitted curve in the direction sought with a large enough effect; inconclusive = small, poorly fitted or top-dose-only effect, or another doubt; inactive = no such curve, though single readings can be large; an effect the other way counts as inactive or inconclusive. Potency is read from the fitted curve at half-maximal effect.

SMILES	SW480 rerep	KB-V1 cytotox	KB-3-1 tox	ELG1 DNA repair	MCF10A rereplic
COc1ccc2cc(C3CC=C(COC(C)=O)CN3S(=O)(=O)c3ccccc3[N+](=O)[O-])n(C(=O)OC(C)(C)C)c2c1 (centres undefined)	x	u	i	x	x
CCOC(=O)c1c(C)[nH]c(C(=O)NNC(=O)c2ccccc2)c1C	-4%	i	i	u	-12%
CCNC(=O)c1cc2c(c(-c3cccc(-c4cccnc4)c3)n1)[C@H](CCO)N(S(C)(=O)=O)C2	x	u	2.9µM*	x	x
COC(=O)C[C@H]1c2cc(C(F)(F)F)ccc2S(=O)(=O)N1C(C)C	x	i	i	x	x
CC[C@H](CO)Nc1nc(Nc2cccc(Cl)c2)c2ncn(C(C)C)c2n1	u	u	i	7.3µM*	-6%
Cc1cc(C)c(S(=O)(=O)ON2C(=O)c3ccccc3C2=O)cc1C	u	i	i	14%	7.3µM*
C[N+](C)(C)c1ccc(/C=C2\C=Cc3ccccc32)cc1	x	i	u	x	x
CCOC(=O)Nc1ccc2c(c1)ncn2C1CCCCC1	12%	18µM*	i	u	-9%
COc1ccc(C(=O)NCCNc2nc3c(C)cccc3cc2C#N)cc1	15%	i	i	x	18µM*
COc1ccccc1Cc1c(C(C)(C)C)nc2c3ccccc3ccn12	x	i	u	x	x
O=C(CCN1C(=O)/C(=C/c2ccc(F)cc2)SC1=S)N[C@@H](CO)Cc1ccccc1	-4%	i	i	0%	9%
CCCC(=O)NC(c1ccc(C)cc1)c1ccc2cccnc2c1O (centres undefined)	u	3.7µM*	u	u	21µM*
COc1cccc(C2C(C(=O)c3cccs3)=C(O)C(=O)N2CCN2CCOCC2)c1 (centres undefined)	14%	i	i	9%	-1%
O=C(Nc1ccc2sccc2c1)Nc1nnc(-c2ccncc2)s1	x	i	i	x	x
COc1ccccc1CNC(=O)c1csc2c1CCCC2	-8%	i	i	4%	-2%
Cc1ccc(N2CCN(C3=NC(=O)/C(=C\c4cn[nH]c4-c4ccccc4)S3)CC2)cc1	9%	i	i	1.6µM*	u
COc1ccc(-c2cccc(C3CC=CC4C3C(=O)N(Cc3ccccc3)C4c3ccc(C(F)(F)F)cc3)c2)cc1 (centres undefined)	12%[9.22 µM]	i	u	u	u
COc1cc(OC)cc(C(=O)NNC(=O)c2ccc(S(=O)(=O)N(C)c3ccccc3OC)cc2)c1	5%	i	i	15µM*	25%
Cc1ccc(-c2cc(C(=O)NCC(c3ccccc3)N(C)C)c3ccccc3n2)o1 (centres undefined)	26µM*	i	i	-26%	u
COc1ccc(NC(=O)CNC(=O)C23CC4CC(CC(C4)C2)C3)c(OC)c1	4.6µM*	i	i	14%	-22%
CC1CCCCC12NC(=O)N(CC(=O)Nc1cccc(S(=O)(=O)N3CCCCC3)c1)C2=O (centres undefined)	-50%	i	i	4%	-3%
CCCn1cc(S(=O)(=O)c2ccc(C)cc2)c(=O)c2cc(OC)c(OC)cc21	3%	i	i	12%	-21%
CC1=CC(C)(C)N(C(=O)CSc2nnc(N)s2)c2cc(C)c(C)cc21	-4%	12µM*	i	-5%	u
C[C@@]12CCC=C[C@H]1[C@H](c1ccc(C(F)(F)F)cc1)N(Cc1ccccc1)C2=O	-11%	i	i	u	12%
O=C(N/N=C/c1ccc([N+](=O)[O-])cc1)c1ccc(COc2ccccc2-c2ccccc2)cc1	-9%	16µM*	u	-6%	-15%
SMILES	SW480 rerep	KB-V1 cytotox	KB-3-1 tox	ELG1 DNA repair	MCF10A rereplic
CC(=O)Nc1ccccc1N(CC(O)Cn1c2ccccc2c2ccccc21)S(=O)(=O)c1ccc(C)cc1 (centres undefined)	23µM*	u	i	u	u
CCc1ccccc1NC(=O)Nc1nnc(N2CCCC2)s1	x	i	i	x	x
CC(C)N1CCN(Cc2ccc(OC3CCCC3)cc2)CC1CCO (centres undefined)	3%	i	i	-1%	4.6µM*
Cc1cc(C(=O)N2CCC2(C)C(=O)NCC(C)(C)C)nn1C (centres undefined)	x	i	i	x	x
Cc1ccccc1S(=O)(=O)NCC1CCCO1 (centres undefined)	26µM*	i	i	u	-12%
Cn1c(=O)n(CC(=O)OCc2ccccc2)c(=O)c2c1nc1n2CCCN1C1CCCCC1	4%	u	i	x	9.2µM*
Cc1nn(Cc2ccc(Cl)cc2Cl)c(C)c1NC(=O)c1nn(C)cc1Cl	-14%	u	u	-21%	-6%
Cc1cc(Nc2nc3ccccc3nc2Cl)n(-c2ccccc2)n1	u	13µM*	u	-7%	13µM*
COc1ccc(-c2noc(CCCC(=O)NC3CCCCC3)n2)cc1OC	0%	u	i	10%	1%
NC(=O)c1cc2cc(Br)ccc2o/c1=N/NC(=O)c1cccc(F)c1	u	i	i	0%	-3%
Cc1ccccc1NS(=O)(=O)c1ccc(C(=O)NCC(c2ccccc2)N(C)C)cc1 (centres undefined)	-20%	u	i	8%	u
O=C(Nc1ccc2c(c1)OCCO2)C(c1cc2ccccc2o1)N1CCN(C/C=C/c2ccccc2)CC1 (centres undefined)	x	i	i	x	x
Cc1[nH]c2ccc(C(=O)Nc3ccncc3)cc2c1C	20%	i	i	12µM*	12%
NC(=O)/C(=N\OC(=O)c1ccco1)c1nc(-c2ccc(Br)cc2)cs1	16%	9.2µM*	u	1%	12%
Cc1nn(C)cc1C(C(=O)NC1CCCCC1)N(C(=O)Cn1nnc2ccccc21)c1ccc(F)cc1 (centres undefined)	u	i	i	15%	26µM*
CC(=O)c1cccc(NC(=O)/C=C/c2ccc([N+](=O)[O-])s2)c1	2.9µM*	21µM*	u	u	3.7µM*
Cc1c(C(=O)N2CCN(S(C)(=O)=O)CC2)oc2ccccc12	-1%	i	i	12%	0%
c1cc(-c2cc3c(o2)CCCC3OCCN2CCOCC2)cs1 (centres undefined)	x	i	i	x	x
CNc1ccc(Br)cc(C(=O)/C=C/c2cc(OC)ccc2OC)c1=O	u	18µM*	u	u	u
COc1ccc(CNC(=O)c2cc3oc4ccccc4c3n2C)cc1OC	x	i	i	x	x
COCCNC(=O)C1(C)CCN(C(=O)c2ccc3ccccc3n2)C1 (centres undefined)	x	i	i	x	x
CCOc1ccc2nc(N3C(=O)C(O)=C(C(=O)c4ccco4)C3c3ccco3)sc2c1 (centres undefined)	-7%	u	i	u	19%
CSCCC(NC(=O)COc1ccccc1)C(=O)NCC(C)(C)N1CCOCC1 (centres undefined)	x	i	i	x	x
COc1cc(C(=O)OCC(=O)NC2CCCC2)cc(NC(=O)c2ccco2)c1OC	-10%	4.6µM*	i	u	2%
CCc1ccc(N(CC)C(=O)c2cn(C)c(=O)c3ccccc23)cc1	-1%	i	i	u	3%
